Our source for the outcome values is PubChem BioAssay (EPA / NIEHS).

Records with an inconclusive call do not appear. Active and inactive are the calls of the source. How the source made its calls: active means hit-call score of the fitted dose curve at least 0.9, where 1 is the maximum; inconclusive means response in the unintended direction; inactive means score below 0.9.

Chain of Cytochrome P450 2C19 (Homo sapiens) (P33261 whole entry, looked up): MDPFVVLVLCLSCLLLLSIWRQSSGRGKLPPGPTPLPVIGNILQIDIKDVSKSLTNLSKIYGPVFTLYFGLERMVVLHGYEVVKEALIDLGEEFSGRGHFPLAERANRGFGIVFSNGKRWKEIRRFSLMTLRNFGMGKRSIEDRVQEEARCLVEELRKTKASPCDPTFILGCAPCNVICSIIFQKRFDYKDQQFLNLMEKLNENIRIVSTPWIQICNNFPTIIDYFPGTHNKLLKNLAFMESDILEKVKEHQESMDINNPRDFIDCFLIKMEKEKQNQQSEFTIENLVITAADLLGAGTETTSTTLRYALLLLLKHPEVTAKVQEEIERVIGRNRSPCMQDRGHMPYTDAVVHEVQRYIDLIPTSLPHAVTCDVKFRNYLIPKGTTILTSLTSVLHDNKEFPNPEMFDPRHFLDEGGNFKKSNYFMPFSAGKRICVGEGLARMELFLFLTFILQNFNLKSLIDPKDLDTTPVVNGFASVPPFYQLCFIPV

Read-out in this experiment: Cytochrome P450 2C19 (Homo sapiens) (UniProt P33261)
Put plainly: CLD_CYP2C19_6hr: CellzDirect (CLD) Gene Expression Assay for xenobiotic metabolism (CYP2C19) at 6 hours (AID 2283678). The method, then: CLD_6hr is a cell-based, multiplexed-readout assay that uses hepatocyte, a human liver primary cell, with measurements taken at 6 hours after chemical dosing in a 96-well plate.CLD_CYP2C19_6hr is one of 16 assay component(s) measured or calculated from the CLD_6hr assay. It is designed to make measurements of mRNA induction, a form of inducible reporter, as detected with chemiluminescence signals by Quantitative Nuclease Protection Assay (qNPA) technology.Data from the assay component CLD_CYP2C19_6hr was analyzed at the endpoint, CLD_CYP2C19_6hr, in the positive analysis fitting direction relative to DMSO as the negative control and baseline of activity. Using a type of inducible reporter, gain-of-signal activity can be used to understand changes in the reporter gene as they relate to the gene CYP2C19. Furthermore, this assay endpoint can be referred to as a primary readout. To generalize the intended target to other relatable targets, this assay endpoint is annotated to the cyp intended target family, where subfamily is xenobiotic metabolism.
Human hepatocyte cultures were treated daily for two consecutive days with fresh dosing solutions containing appropriate concentrations of the 320 ToxCast chemicals (chemical identities were blinded to CellzDirect and other ToxCast collaborators), vehicle control (0.2% DMSO), and positive control inducers as summarized in Table 1. Due to the large number of treatment groups and chemicals examined, the ToxCast chemicals were divided into two groups (spanning two independent cultures of hepatocytes from separate donor preparations (Hu778: ToxCast plates 1 and 2; Hu776: ToxCast plates 3 and 4). Each preparation of human hepatocyte cultures was treated with respective vehicle control, medium only control, set of six positive controls/reference chemicals for the five hepatic receptor pathways, and a subset of eight of the ToxCast chemicals (indoxacarb, pyrithiobac-sodium, norflurazon, cyhalofop-butyl, methomyl, thiram, acetochlor, and propiconazole). These replicate data, coupled with internal replicates designed within the blinded ToxCast chemical library, provided additional data to evaluate interindividual differences between hepatocyte preparations and their potential impact on chemical profiles.Cell morphology and integrity were evaluated using phase-contrast microscopy as an indicator of hepatocyte cell health (Tyson & Green, 1987). Cultures for each treatment group (i.e., media, vehicle [0.2% DMSO], positive control inducers [multiple concentrations], and the ToxCast chemicals [multiple concentrations]) were observed and cell morphology was assessed relative to vehicle control cultures at each harvest time point (0, 6, 24, or 48 h). […] Images were evaluated at the conclusion of the study to assess changes in cell integrity and account for the effects of chemical exposure on uncharacteristic changes in concentration-dependent gene expression profiles. The results from these determinations of apparent cytotoxicity were annotated (yes/no) alongside the corresponding qNPA data for reference.At the conclusion of each treatment period, hepatocyte cultures (96-well) were washed with 1 volume of HBSS, lysed by addition of 25 ul ArrayPlate lysis buffer (HTG, Tucson, AZ), and 70 ul/well of Denaturation Oil, denatured by incubation at 95C for 10 min, and frozen at approximately -70C until analysis by nuclease protection assay (qNPA) (Roberts et al., 2007). For qNPA analysis, cell lysates were thawed at 50C for approximately 30 min, qNPA probes were added, and samples were incubated at 95C for 10 min to begin the detection process by denaturing the target RNA, dissociating the duplexes and secondary structure hybridization. At the conclusion of the hybridization period, S1 nuclease reagent was added to each sample to digest all nonprotected nucleotides at 50C for 60-90 min. […]
For the compound `COC(=O)NC(=S)Nc1ccccc1NC(=S)NC(=O)OC`, the outcome was inactive.
To `N#CN=C1SCCN1Cc1ccc(Cl)nc1` belongs “inactive”.
The same measure for `CS(=O)(=O)c1cc(C(F)(F)F)ccc1C(=O)c1cnoc1C1CC1`: “inactive”; for `CCCCC(C#N)(Cn1cncn1)c1ccc(Cl)cc1` (stereo not given): “inactive”.
Regarding `CC(C)N1C(=O)c2ccccc2NS1(=O)=O`, the compound was called inactive.
The same measure for `CC1(C)CCC(=Cc2ccc(Cl)cc2)C1(O)Cn1cncn1` (stereo not given): “inactive”.
To `N#Cc1c(Cl)cccc1Cl` belongs “inactive”.
To `CCOC(=O)C(C)OC(=O)c1cc(Oc2ccc(C(F)(F)F)cc2Cl)ccc1[N+](=O)[O-]` (stereo not given) belongs “inactive”; to `OC(c1ccc(Cl)cc1)(c1ccc(Cl)cc1)C(Cl)(Cl)Cl`, “inactive”.
As to `CCOc1nc(C(Cl)(Cl)Cl)ns1`, the compound was called inactive.
The same measure for `COC(=O)c1c(C(F)F)nc(C(F)(F)F)c(C2=NCCS2)c1CC(C)C`: “inactive”.
In the case of `Nc1c(Cl)c(Cl)nc(C(=O)O)c1Cl`, the call was inactive.
To `CC1(C)CON(Cc2ccccc2Cl)C1=O` belongs “inactive”; to `O=c1n(Cl)c(=O)n(Cl)c(=O)n1Cl`, “inactive”; to `CC(C)Oc1cccc(NC(=O)c2ccccc2C(F)(F)F)c1`, “inactive”.
Regarding `Cc1ccc(N=CN(C)C=Nc2ccc(C)cc2C)c(C)c1`, the call was inactive.
For `CCNC(=O)NC(=O)C(C#N)=NOC`, the compound was classed as inactive.
The same measure for `COCc1cnc(C2=NC(C)(C(C)C)C(=O)N2)c(C(=O)O)c1` (stereo not given): “inactive”; for `CC(C)=CC1C(C(=O)OCc2coc(Cc3ccccc3)c2)C1(C)C` (stereo not given): “inactive”.
The same measure for `COP(=O)(OC)O/C(C)=C/C(=O)N(C)C`: “inactive”.
To `COc1cc(OC)nc(NC(=O)NS(=O)(=O)c2ncccc2OCC(F)(F)F)n1` belongs “inactive”; to `O=C(O)c1c(Cl)ccc2cc(Cl)cnc12`, “inactive”; to `CN=C=S`, “inactive”.
For the compound `CCOc1nc(F)cc2nc(S(=O)(=O)Nc3c(Cl)cccc3Cl)nn12`, the result was inactive.
Regarding `O=C(Nc1ccccc1-c1ccc(Cl)cc1)c1cccnc1Cl`, the call was inactive.
The same measure for `Clc1cccc(C(Cl)(Cl)Cl)n1`: “inactive”; for `CNC(=O)N(C)c1nnc(C(C)(C)C)s1`: “inactive”; for `COCC(=O)N(c1c(C)cccc1C)C(C)C(=O)OC` (stereo not given): “inactive”.
To `CSC(=O)c1c(C(F)F)nc(C(F)(F)F)c(C(=O)SC)c1CC(C)C` belongs “inactive”.
To `C=C(C)CN(CC)c1c([N+](=O)[O-])cc(C(F)(F)F)cc1[N+](=O)[O-]` belongs “inactive”.
On to `CC(C)C1(C)N=C(c2ncccc2C(=O)O)NC1=O` (stereo not given), for which the result was inactive.
Regarding `CC(C)(C)C(=O)C(Oc1ccc(Cl)cc1)n1cncn1` (stereo not given), the call was inactive.
In the case of `CCOP(=O)(OCC)Oc1nc(Cl)c(Cl)cc1Cl`, the call was inactive.
To `COP(=S)(OC)Oc1ccc([N+](=O)[O-])c(C)c1` belongs “inactive”.
To `COC(=O)NS(=O)(=O)c1ccc(N)cc1` belongs “inactive”.
